Reference: PubChem BioAssay AID1159580 (chemical genetic matrix, 2015)
Several values for one entry are separate records, joined by “and”; a condition that tells them apart may be missing. Equal values may be shown once. In all, about 5,500 compounds went through this assay and about 2,000 (36%) were called active. Roughly 18% stayed inconclusive and do not appear here. Rule as the data show it: active = normalized growth mostly below about 0.91 (no sharp cut-off); inconclusive = no clear call, values can overlap the other calls; inactive = mostly above about 0.92. The list shows a part of the results.

Assay: chemical genetic growth profiling, strain panel (AID 1159580);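 also: tested at 20 µM; growth read once vehicle control cultures reached saturation at 30 °C; 1 = growth at the plate median or of vehicle wells; lower values mean less growth of the strain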
Conditions: S. cerevisiae deletion strains, growth OD

Measured: normalized growth

CC1=C(O)C(=O)C=C2C1=CC=C1[C@@]2(C)CC[C@@]2(C)[C@@H]3C[C@](C)(C(=O)O)CC[C@]3(C)CC[C@]12C
inactive: locus YBR021W, strain FUR4, stronger effect = lower value 0.859 | locus YDL185W, strain tfp1, stronger effect = lower value 0.943
active: locus YAL021C, strain ccr4, stronger effect = lower value 0.56 | locus YAL026C, strain drs2, stronger effect = lower value 0.51 | locus YAL030W, strain snc1, stronger effect = lower value 0.573 | locus YBL061C, strain skt5, stronger effect = lower value 0.479 | locus YBR009C, strain hhf1, stronger effect = lower value 0.375 | locus YBR023C, strain chs3, stronger effect = lower value 0.42 | locus YBR171W, strain sec66, stronger effect = lower value 0.812 | locus YBR229C, strain ROT2, stronger effect = lower value 0.623 | locus YBR231C, strain swc5, stronger effect = lower value 0.307 | locus YBR279W, strain paf1, stronger effect = lower value 0.527 | locus YCL011C, strain gbp2, stronger effect = lower value 0.433 | locus YCL016C, strain dcc1, stronger effect = lower value 0.592 | locus YCL029C, strain bik1, stronger effect = lower value 0.493 | locus YCL061C, strain MRC1, stronger effect = lower value 0.611 | locus YCL069W, strain vba3, stronger effect = lower value 0.611 | locus YCR088W, strain abp1, stronger effect = lower value 0.64 | locus YDL005C, strain med2, stronger effect = lower value 0.509 | locus YDL035C, strain GPR1, stronger effect = lower value 0.391 | locus YDL040C, strain nat1, stronger effect = lower value 0.848 | locus YDL074C, strain BRE1, stronger effect = lower value 0.195 | locus YDL101C, strain DUN1, stronger effect = lower value 0.264 | locus YDL134C, strain PPH21, stronger effect = lower value 0.44 | locus YDL192W, strain arf1, stronger effect = lower value 0.568 | locus YDR001C, strain nth1, stronger effect = lower value 0.806 | locus YDR069C, strain doa4, stronger effect = lower value 0.327 | locus YDR101C, strain arx1, stronger effect = lower value 0.665 | locus YDR137W, strain rgp1, stronger effect = lower value 0.238 | locus YDR159W, strain sac3, stronger effect = lower value 0.403 | locus YDR162C, strain NBP2, stronger effect = lower value 0.098 | locus YDR195W, strain ref2 0.348 | locus YDR297W, strain sur2, stronger effect = lower value 0.429 | locus YDR318W, strain mcm21, stronger effect = lower value 0.523 | locus YDR334W, strain swr1, stronger effect = lower value 0.353 | locus YDR335W, strain msn5, stronger effect = lower value 0.522 | locus YDR388W, stronger effect = lower value 0.683 | locus YDR392W, strain spt3, stronger effect = lower value 0.101 | locus YDR502C, strain sam2, stronger effect = lower value 0.521 | locus YEL003W, strain gim4, stronger effect = lower value 0.489 | locus YEL037C, strain rad23, stronger effect = lower value 0.769 | locus YEL061C, strain CIN8 (second series), stronger effect = lower value 0.403 | locus YEL061C, strain CIN8, stronger effect = lower value 0.391 | locus YER015W, strain faa2, stronger effect = lower value 0.429 | locus YER016W, strain bim1, stronger effect = lower value 0.565 | locus YER110C, stronger effect = lower value 0.766 | locus YER111C, strain swi4, stronger effect = lower value 0.329 | locus YER155C, strain BEM2 (second series), stronger effect = lower value 0.342 | locus YER155C, strain BEM2, stronger effect = lower value 0.254 | locus YER167W, strain BCK2, stronger effect = lower value 0.334 | locus YFR010W, strain ubp6, stronger effect = lower value 0.657 | locus YGL078C, strain dbp3, stronger effect = lower value 0.905 | locus YGL086W, strain mad1, stronger effect = lower value 0.619 | locus YGL167C, strain pmr1, stronger effect = lower value 0.706 | locus YGL173C, strain kem1, stronger effect = lower value 0.27 | locus YGL227W, strain vid30, stronger effect = lower value 0.571 | locus YGL240W, strain doc1, stronger effect = lower value 0.646 | locus YGL248W, strain PDE1, stronger effect = lower value 0.369 | locus YGL253W, strain hxk2, stronger effect = lower value 0.485 | locus YGR135W, strain pre9, stronger effect = lower value 0.557 | locus YGR252W, strain gcn5, stronger effect = lower value 0.5 | locus YHR013C, strain ard1, stronger effect = lower value 0.273 | locus YHR027C, strain rpn1, stronger effect = lower value 0.423 | locus YHR030C, strain SLT2, stronger effect = lower value 0.248 and 0.76 | locus YHR079C, strain IRE1 (second series), stronger effect = lower value 0.659 | locus YHR079C, strain IRE1, stronger effect = lower value 0.732 | locus YHR094C, strain hxt1, stronger effect = lower value 0.721 | locus YHR129C, strain ARP1, stronger effect = lower value 0.349 | locus YHR142W, strain chs7, stronger effect = lower value 0.309 | locus YHR200W, strain rpn10, stronger effect = lower value 0.749 | locus YIL066C, strain RNR3, stronger effect = lower value 0.308 | locus YIL073C, strain SPO22, stronger effect = lower value 0.623 | locus YIL125W, strain kgd1, stronger effect = lower value 0.812 | locus YIR030C, strain dcg1, stronger effect = lower value 0.552 | locus YJL092W, strain hpr5, stronger effect = lower value 0.7 | locus YJL095W, strain BCK1 (second series), stronger effect = lower value 0.372 | locus YJL095W, strain BCK1, stronger effect = lower value 0.211 and 0.783 | locus YJL115W, strain asf1, stronger effect = lower value 0.856 | locus YJL129C, strain trk1, stronger effect = lower value 0.35 | locus YJL134W, strain LCB3, stronger effect = lower value 0.692 | locus YJL154C, strain vps35, stronger effect = lower value 0.776 | locus YJL164C, strain tpk1, stronger effect = lower value 0.316 | locus YJL166W, strain qcr8, stronger effect = lower value 0.312 | locus YJL168C, strain set2, stronger effect = lower value 0.866 | locus YJL187C, strain SWE1 (second series), stronger effect = lower value 0.142 | locus YJR043C, strain POL32, stronger effect = lower value 0.385
